Source: PubChem
In the library only some 2.3% were active in any assay of this set; here they are far more common.
TMEM16A act: activators or potentiators of mouse TMEM16A chloride channel | Q8BHY3 | HEK293 TMEM16A/YFP-H148Q/I152L, iodide quench fluorescence; stronger effect = lower value | B-score at 10 µM | 340,000 compounds, 0.3% hits | AID 623877;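 active = fluorescence-ratio B-score plate-corrected deviation score at least 3 library SD below zero, with starting fluorescence score within 5 deviations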;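 note: channel opened by trigger with iodide after compound preincubation; score built on the fluorescence ratio of max minus min over baseline; more negative score means more quench and so TMEM16A activation or potentiation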
Target sequence (Q8BHY3 whole entry, looked up): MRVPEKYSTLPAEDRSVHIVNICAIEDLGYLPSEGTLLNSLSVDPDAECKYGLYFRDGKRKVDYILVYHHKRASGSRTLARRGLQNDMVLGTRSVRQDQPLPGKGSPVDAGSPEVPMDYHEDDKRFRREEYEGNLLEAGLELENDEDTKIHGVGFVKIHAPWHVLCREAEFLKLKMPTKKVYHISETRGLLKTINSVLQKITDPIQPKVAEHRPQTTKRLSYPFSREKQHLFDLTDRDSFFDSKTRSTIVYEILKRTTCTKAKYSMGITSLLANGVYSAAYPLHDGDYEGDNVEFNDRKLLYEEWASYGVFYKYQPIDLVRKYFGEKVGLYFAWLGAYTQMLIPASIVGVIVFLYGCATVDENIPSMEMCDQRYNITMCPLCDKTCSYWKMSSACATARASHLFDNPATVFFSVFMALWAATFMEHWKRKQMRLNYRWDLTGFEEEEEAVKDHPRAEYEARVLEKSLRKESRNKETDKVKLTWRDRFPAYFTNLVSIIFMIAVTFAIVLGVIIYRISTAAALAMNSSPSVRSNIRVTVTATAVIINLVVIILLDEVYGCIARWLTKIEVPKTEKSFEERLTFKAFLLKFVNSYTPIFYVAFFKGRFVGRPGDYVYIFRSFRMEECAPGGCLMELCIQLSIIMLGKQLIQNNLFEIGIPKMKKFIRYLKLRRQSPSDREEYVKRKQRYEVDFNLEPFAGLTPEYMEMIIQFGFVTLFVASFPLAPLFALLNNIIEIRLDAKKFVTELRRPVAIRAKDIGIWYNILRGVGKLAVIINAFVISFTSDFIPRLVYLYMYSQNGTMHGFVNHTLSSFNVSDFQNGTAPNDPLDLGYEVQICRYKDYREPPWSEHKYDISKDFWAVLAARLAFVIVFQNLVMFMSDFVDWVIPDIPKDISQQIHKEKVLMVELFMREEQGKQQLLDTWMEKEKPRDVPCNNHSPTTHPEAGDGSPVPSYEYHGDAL
TMEM16A inh: blocks the mouse calcium-activated chloride channel TMEM16A | 310,000 compounds, 1.2% hits | normalized B-score (activity score, 25-100; higher = stronger inhibition) at 10 µM | Q8BHY3 | HEK293 TMEM16A/YFP iodide influx fluorescence, ionomycin | AID 588511;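 active = ratio plate-corrected score three or more library SD toward inhibition, starting fluorescence score within five deviations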;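 note: score derived from kinetic fluorescence span divided by baseline fluorescence per well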
CHT PAM: human CHT allosteric activation; B-score at 10 µM; Q9GZV3; CHT-expressing cells, membrane potential dye, choline EC20; stronger effect = higher value; LV-AA mutant CHT in HEK293 cells; 310,000 compounds, 0.49% hits;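 active = initial fluorescence not abnormally high and integrated response B-score, plate-corrected, over 3 SD above library mean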
CHT block: inhibitors of human choline transporter CHT. B-score at 10 µM. Q9GZV3. CHT-expressing cells, membrane potential dye, choline response; stronger effect = lower value. 310,000 compounds, 0.86% hits;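 active = B-score over 3 SD under the library average, and starting fluorescence ratio not unusually high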;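 note: choline stimulus applied at its EC90 after an EC20 pre-addition; B-score computed on integrated fluorescence ratio after choline addition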
CHT activ conf: confirmation of human choline transporter (CHT) activators; shares compounds with CHT PAM; CHT-expressing cells, membrane potential dye fluorescence (FDSS); % of choline EC20–EC90 response window; HEK293 expressing CHT LV-AA mutant; choline added at its EC20; activation, % at 10 µM; 2,500 compounds, 91% hits;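 active = primary screen active, with duplicate mean activation above negative control mean plus 3 SD, cut at about 11% in these data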
HEK293 MP dye: counter-screen for CHT activators: effect in parental HEK293 cells | shares compounds with CHT PAM | membrane potential dye fluorescence (FDSS); measured after EC20 choline addition | ratio readout change at 10 µM, hits read low | 2,500 compounds, 62% hits;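 active = duplicate-averaged ratio beyond 3 SD from buffer wells, up or down, though filed actives are nearly all decreases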
Large screens that a line does not name were inactive (follow-up assays come after a bar, where shown).

CC(NC(=O)N1CC1(C)C)c1ccccc1 (stereo unspecified)	none (no result: TMEM16A inh, CHT PAM, CHT block)
CNc1cc(N2CCNCC2)ccc1[N+](=O)[O-]	none | CHT activ conf 39 | HEK293 MP dye -49
Cc1cccc(C(O)(C(=O)O)c2ccccc2)c1 (stereo unspecified)	none (no result: TMEM16A inh, CHT PAM, CHT block)
OC(Cn1c2ccccc2c2ccccc21)C[n+]1cccc2ccccc21 (stereo unspecified)	none | CHT activ conf 39 | HEK293 MP dye -38
CCC[N+]12CCC(CC1)C(=C(c1ccccc1)c1ccccc1)C2	CHT PAM 6.5 | CHT activ conf 16 | HEK293 MP dye inactive
C[C@]12CCC3C(CC[C@H]4C[C@H](O)CC[C@]34C)C1[C@@H](O)[C@@H](O)[C@@H]2O (stereo partly specified)	none (no result: TMEM16A inh, CHT PAM, CHT block)
CCN1C(=O)NC(=O)/C(=C/c2cc(C)n(-c3sc(C)c(C)c3C#N)c2C)C1=O	none
CN1CCN(c2nc(N(C)C)oc(=O)c2C#N)CC1	none | CHT activ conf 54 | HEK293 MP dye -47
C[CH2][Hg][S]c1ccccc1C(=O)O	none
Oc1ccc(-[n+]2c(-c3ccccc3)cc(-c3ccccc3)cc2-c2ccccc2)cc1	CHT PAM 9.8 | CHT activ conf 80 | HEK293 MP dye -26
CC(=O)C1C(N2CC2)CC2C3CC=C4CC(O)CCC4(C)C3CCC21C (stereo unspecified)	none (no result: TMEM16A inh, CHT PAM, CHT block)
Cc1nc2ccccc2c(=O)n1-c1ccc([N+](=O)[O-])cc1	none
Fc1ccc(C[n+]2c(-c3ccccc3)cc(-c3ccccc3)cc2-c2ccccc2)cc1	CHT PAM 8.2 (no result: TMEM16A act) | CHT activ conf 32 | HEK293 MP dye inactive
O=[N+]([O-])c1ccc(CN2CC=C(c3ccccc3)CC2)cc1	none
COc1cc2c(cc1OC)C13CCN4CC5CCOC6CC(=O)N2C1C6C5CC43 (stereo unspecified)	none (no result: TMEM16A inh, CHT PAM, CHT block)
C[n+]1ccc(-c2cc[n+](C)cc2)cc1	CHT PAM 11 | CHT activ conf 85 | HEK293 MP dye -100
NC(N)=Nc1ccc2[nH]c3c(c2c1)C[C@@]1(O)[C@H]2Cc4ccc(O)c5c4[C@@]1(CCN2CC1CC1)[C@H]3O5	CHT PAM 8.3 | CHT activ conf 12 | HEK293 MP dye -33
Cc1cccc(NP(=O)(Oc2ccccc2F)Oc2ccccc2F)c1	none | CHT activ conf 23 | HEK293 MP dye inactive
C[n+]1c(-c2ccccc2)sc2ccccc21	none | CHT activ conf 52 | HEK293 MP dye -42
COc1cc2c(cc1OC)-c1c3c(cc4c1[C@@H](C2)N(C)CC4)OCO3	none | CHT activ conf 42 | HEK293 MP dye -48
O=c1c([N+](=O)[O-])cn(O)cc1[N+](=O)[O-]	none (no result: TMEM16A inh, CHT PAM, CHT block)
Cc1ccc(-c2cc(-c3ccccc3)cc(-c3ccccc3)[n+]2-c2ccccc2C(=O)O)cc1	none
CCC1(NS(=O)(=O)c2ccc(N)cc2)C(=O)N(C)C(=O)N(C)C1=O	none (no result: TMEM16A inh, CHT PAM, CHT block)
O=C([O-])c1ccc(-[n+]2c(-c3ccccc3)cc(-c3ccccc3)cc2-c2ccccc2)cc1	none
CCCC[N+]12CCC(CC1)C(=C(c1ccccc1)c1ccccc1)C2	CHT PAM 9.4 | CHT activ conf 61 | HEK293 MP dye inactive
C[n+]1ccc(-c2ccccc2)c2ccccc21	CHT PAM 8.6 | CHT activ conf 85 | HEK293 MP dye -70
CN1CCN(C(=O)OC2c3nccnc3C(=O)N2c2ccc(Cl)cn2)CC1 (stereo unspecified)	CHT PAM 9.8 (no result: TMEM16A act) | CHT activ conf 68 | HEK293 MP dye -60
O=[N+]([O-])c1ccc(-[n+]2c(-c3ccccc3)cc(-c3ccccc3)cc2-c2ccccc2)cc1	none | CHT activ conf 66 | HEK293 MP dye -28
Cc1cc2c(cc1C)NP(=S)(c1ccccc1)N2	none (no result: TMEM16A inh, CHT PAM, CHT block)
COc1ccc2c3c([nH]c2c1)C(C)=NCC3	none | CHT activ conf 33 | HEK293 MP dye -43
C[n+]1c(-c2ccccc2)cc(-c2ccc(O)cc2)cc1-c1ccccc1	CHT PAM 7 | CHT activ conf 55 | HEK293 MP dye -58
CN(CC=CCN(C)P(=S)(N1CC1)N1CC1)P(=S)(N1CC1)N1CC1	none (no result: TMEM16A inh, CHT PAM, CHT block)
Cn1c(O)c(/C=N/c2ncccn2)c(=O)n(C)c1=O	none | CHT activ conf 38 | HEK293 MP dye -36
